“And” between values parts separate entries of the source, which are not always exact repeats. Equal entries are not always repeated. Records with an inconclusive call do not appear. The source made the active and inactive calls. Unless noted, calls follow the shape of the dose curve; as a rule, active = well fitted curve in either direction with a large enough effect (not every such curve was filed as active); inconclusive = small, poorly fitted or top-dose-only effect, or another doubt; inactive = flat fitted curve, though single readings scatter.
Assays:
[1] = AP1 Signaling Pathway (AID 357); conditions: ME-180 AP-1-bla reporter, EGF-induced, beta-lactamase ratio, 5 h; series mostly up to 17.2 µM;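 also: ME-180 reporter cells stimulated with EGF at its EC50 level; % is scaled to controls: 0 for no effect and ±100 for the full control effect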
Summary of the method: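 Read-out was the 460nm/530nm emission ratio (excitation 405nm) after CCF4 loading for 2.5 hours at room temperature. Cells carried an AP-1-driven beta-lactamase reporter, were stimulated with EC50 EGF plus compound for 5 hours, and AC50 values came from titrations.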

[2] = biological target: Cytochrome P450 1A2 (Homo sapiens) (UniProt P05177); assay: p450-cyp1a2 (AID 410; calls by dose curve; also: potency is read from the fitted curve at half-maximal effect;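 as to activity change, negative = inhibition: -100% = full effect of reference inhibitor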); conditions: recombinant CYP1A2, luciferin-ME demethylation, luminescence; series mostly up to 25.6 µM
Summary of the method: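 Inhibition was calculated relative to 57 uM furafylline (full inhibition). The reaction used human CYP1A2 at 20nM with Luciferin-ME at its Km, 100uM, driven by an NADPH-regenerating system for 60 min at room temperature.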

[3] = NFAT Signaling Pathway (AID 444); conditions: Jurkat NFAT-bla M1, carbachol, beta-lactamase ratio, 5 h;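 also: carbachol stimulus at about its EC50 of 1 µM final; % is scaled to controls: 0 for no effect and ±100 for the full control effect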
Summary of the method: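 Jurkat cells carrying an NFAT-driven β-lactamase reporter and co-transfected muscarinic M1 receptor were treated with compound plus carbachol (1 uM final, an EC50 level) for 5 h at 37 °C. CCF4 loading followed for 1 h at RT; 460/530 nm ratio gave %activity.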

[4] = Stat Signaling Pathway (AID 446); conditions: ME-180 SIE beta-lactamase reporter, IL-6 stimulated, 5 h; series mostly up to 17.2 µM;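 also: ME-180 cervical cancer cells given 40 pM IL-6 alongside compound; SIE-controlled beta-lactamase reporter measured as 460/530 nm FRET emission ratio; % is scaled to controls: 0 for no effect and ±100 for the full control effect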
Summary of the method: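 ME-180 SIE-bla cells; overnight plating; cpd + IL-6 40 pM, 5 h, 37 C; LiveBLAzer 2.5 h RT; 460/530 nm emission ratio. Normalized to 300 pM IL-6 and 125 nM JAK inhibitor controls.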

[5] = biological target: Glucocorticoid receptor (Homo sapiens) (UniProt P04150); assay: GR-GFP Redistribution (AID 450;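 active = compounds whose dose series gives a full or clear partial fitted curve of increased nuclear translocation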; also: potency is read from the fitted curve at half-maximal effect); conditions: U2OS GR-GFP nuclear translocation, laser cytometry, 2 h
[6] = biological target: Glucocorticoid receptor (Homo sapiens) (UniProt P04150); assay: GR-EFC Redistribution (AID 451; calls by dose curve; also: potency is read from the fitted curve at half-maximal effect); conditions: CHO-K1 GR-EFC translocation, beta-gal luminescence, 2 h
Summary of the method: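 CHO-K1 cells stably expressing nuclear-localized β-gal enzyme acceptor and GR fused C-terminally to the enzyme donor fragment; ligand-driven nuclear translocation restores β-gal by complementation. Compounds titrated up to 46 uM final, 2 h at 37 °C; luminescence read.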

[7] = biological target: Mitogen-activated protein kinase 10 (Mus musculus) (UniProt Q61831); assay: JNK3 AlphaScreen Assay (AID 530); conditions: JNK3 lysate, c-Jun phosphorylation; series mostly up to 57.1 µM;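 also: kinase came from lysate of stimulated human HepG2 cells; signal reports phosphorylation of biotinylated GST-cJun 1-79 at Ser73 with 10 µM ATP; % is scaled to controls: 0 for no effect and ±100 for the full control effect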
Summary of the method: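 JNK3 came from HepG2 lysates pre-activated with IL-1beta and TNF-alpha and phosphorylated biotinylated GST-cJun (1-79) at 10 uM ATP, pH 7.6, room temperature. Compounds were titrated. AlphaScreen signal used anti-phospho-cJun (Ser73) antibody.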

[8] = biological target: 3',5'-cyclic-AMP phosphodiesterase 4B (Homo sapiens) (UniProt Q07343); assay: qHTS Assay for Inhibitors of PDE-IV (AID 607; active = well fitted activation curve with a large enough effect in the main read-out, with a control signal flat, not every such curve was filed as active; also: % of control where 0% means no effect); conditions: HEK293 ACTOne CNG channel cells, membrane potential fluorescence; series mostly up to 22.9 µM
Summary of the method: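 ACTOne HEK293 cells carry a modified cAMP-gated CNG channel and express endogenous PDE4; plated 1000 cells/well, compounds up to 22.9 uM final. Membrane-potential dye fluorescence (ex 535/em 590) was read; parental cells received 10 uM forskolin + 100 uM RO 20-1724.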

[9] = biological target: Cytochrome P450 3A4 (Homo sapiens) (UniProt P08684); assay: qHTS Assay for Activators of Cytochrome P450 3A4 (AID 885; active = well fitted curve in the direction sought with a large enough effect; an effect the other way counts as inactive or inconclusive; also: nearly all actives have a fitted effect of over 65% in size); conditions: recombinant CYP3A4, Luciferin-PPXE luminescence, 60 min; series mostly up to 57.1 µM
Summary of the method: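 20nM CYP3A4 + 25uM Luciferin-PPXE (=KM), 200mM KPO4; cpd 10 min RT; NADPH regen, 60 min RT; stop w/ detection buffer, 20 min; luminescence. Normalized to 57 uM ketoconazole.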

[10] = qHTS Assay for Lipid Storage Modulators (AID 1519; calls by dose curve); conditions: Drosophila S3 cells, BODIPY lipid droplet/cell ratio, laser cytometry, cells loaded with oleic acid
Summary of the method: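 Cells seeded at 5,000 per well were treated with compounds over a concentration series and loaded with oleic acid (400 uM, as added). Lipid droplet fluorescence (488 nm excitation, 500-530 nm channel) was read by laser-scanning cytometry and normalized to 20 uM Triacsin C.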

[11] = biological target: Ubiquitin carboxyl-terminal hydrolase 1 (Homo sapiens) (UniProt O94782); assay: Inhibitors of USP1/UAF1: Pilot qHTS (AID 504865; active = well fitted curve in the direction sought with a large enough effect; an effect the other way counts as inactive or inconclusive;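 also: rhodamine fluorescence freed from ubiquitin-rhodamine substrate followed over time; top concentration of the series differs between compounds; % is scaled to controls: 0 for no effect and ±100 for the full control effect; nearly all actives have a fitted effect of over 35% in size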); conditions: purified USP1/UAF1, Ub-rhodamine cleavage fluorescence; series mostly up to 114 µM
Summary of the method: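 Enzyme-free wells gave the negative control, while test wells held 1nM USP1/UAF1 preincubated with compound for 15 min at room temperature. Ub-Rho at 150nM final started the reaction, and fluorescence at 480/540 nm was recorded kinetically.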

[12] = qHTS profiling for inhibitors of Plasmodium falciparum proliferation (AID 504749; active = well fitted curve in the direction sought with a large enough effect; an effect the other way counts as inactive or inconclusive;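 also: 0% = DMSO vehicle and full inhibition = artemisinin control; nearly all actives have a fitted effect of over 60% in size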); conditions: P. falciparum in erythrocytes, SYBR Green DNA, 72 h
Summary of the method: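 P. falciparum-infected erythrocytes (0.3% parasitemia, 2.5% hematocrit final) were exposed to compounds for 72 h at 37 C in 5% CO2, then lysed with SYBR Green buffer overnight at room temperature; parasite DNA fluorescence was normalized to artemisinin and DMSO controls.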

[13] = measured here: cell count channel max response
[14] = measured here: lipid channel max response
[15] = at 28.7 µM (top of the series), parasite line A
[16] = at 28.7 µM (top of the series), parasite line B

Chain of Ubiquitin carboxyl-terminal hydrolase 1 (Homo sapiens) (O94782 whole entry, looked up): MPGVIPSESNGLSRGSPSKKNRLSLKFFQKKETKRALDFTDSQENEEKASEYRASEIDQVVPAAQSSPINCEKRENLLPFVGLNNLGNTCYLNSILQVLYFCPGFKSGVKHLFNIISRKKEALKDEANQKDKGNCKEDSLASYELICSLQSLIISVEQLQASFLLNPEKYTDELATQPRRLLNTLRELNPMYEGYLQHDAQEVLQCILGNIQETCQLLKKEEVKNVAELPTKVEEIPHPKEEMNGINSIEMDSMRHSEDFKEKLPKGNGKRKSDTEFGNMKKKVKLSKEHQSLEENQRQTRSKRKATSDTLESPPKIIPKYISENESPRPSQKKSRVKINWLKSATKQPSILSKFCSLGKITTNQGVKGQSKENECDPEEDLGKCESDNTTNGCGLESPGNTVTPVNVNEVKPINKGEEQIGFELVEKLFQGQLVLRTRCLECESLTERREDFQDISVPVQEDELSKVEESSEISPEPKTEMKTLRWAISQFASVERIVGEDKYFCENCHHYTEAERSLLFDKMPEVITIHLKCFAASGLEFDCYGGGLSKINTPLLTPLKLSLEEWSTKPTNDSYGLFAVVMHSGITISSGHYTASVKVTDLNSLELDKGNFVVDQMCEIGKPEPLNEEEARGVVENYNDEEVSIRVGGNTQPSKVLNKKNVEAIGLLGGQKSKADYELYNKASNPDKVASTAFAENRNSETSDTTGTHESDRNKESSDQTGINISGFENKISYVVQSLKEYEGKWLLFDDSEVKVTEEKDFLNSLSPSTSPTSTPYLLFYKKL
Chain of Glucocorticoid receptor (Homo sapiens) (P04150 whole entry, looked up, the tested form may be a part): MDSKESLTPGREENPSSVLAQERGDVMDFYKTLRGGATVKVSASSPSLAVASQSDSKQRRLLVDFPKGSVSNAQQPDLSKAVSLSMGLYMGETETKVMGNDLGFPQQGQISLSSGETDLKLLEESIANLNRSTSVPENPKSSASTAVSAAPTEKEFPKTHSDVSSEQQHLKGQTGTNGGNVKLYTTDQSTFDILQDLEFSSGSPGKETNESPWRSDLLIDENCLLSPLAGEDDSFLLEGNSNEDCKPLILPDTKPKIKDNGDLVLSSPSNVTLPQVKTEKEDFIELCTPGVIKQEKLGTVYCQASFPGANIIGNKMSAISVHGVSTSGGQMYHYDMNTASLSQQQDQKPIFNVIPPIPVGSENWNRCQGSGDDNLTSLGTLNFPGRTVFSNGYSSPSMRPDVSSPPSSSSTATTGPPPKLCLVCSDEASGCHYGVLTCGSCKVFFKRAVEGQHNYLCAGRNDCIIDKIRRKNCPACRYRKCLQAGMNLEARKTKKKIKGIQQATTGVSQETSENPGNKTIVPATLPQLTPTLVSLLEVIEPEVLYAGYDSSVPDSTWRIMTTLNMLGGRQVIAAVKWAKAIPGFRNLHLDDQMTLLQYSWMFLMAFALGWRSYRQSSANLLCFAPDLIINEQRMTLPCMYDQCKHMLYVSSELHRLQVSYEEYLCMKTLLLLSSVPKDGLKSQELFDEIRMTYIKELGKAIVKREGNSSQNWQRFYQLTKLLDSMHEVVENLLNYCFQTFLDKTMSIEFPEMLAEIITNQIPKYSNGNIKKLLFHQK
Chain of 3',5'-cyclic-AMP phosphodiesterase 4B (Homo sapiens) (Q07343 whole entry, looked up): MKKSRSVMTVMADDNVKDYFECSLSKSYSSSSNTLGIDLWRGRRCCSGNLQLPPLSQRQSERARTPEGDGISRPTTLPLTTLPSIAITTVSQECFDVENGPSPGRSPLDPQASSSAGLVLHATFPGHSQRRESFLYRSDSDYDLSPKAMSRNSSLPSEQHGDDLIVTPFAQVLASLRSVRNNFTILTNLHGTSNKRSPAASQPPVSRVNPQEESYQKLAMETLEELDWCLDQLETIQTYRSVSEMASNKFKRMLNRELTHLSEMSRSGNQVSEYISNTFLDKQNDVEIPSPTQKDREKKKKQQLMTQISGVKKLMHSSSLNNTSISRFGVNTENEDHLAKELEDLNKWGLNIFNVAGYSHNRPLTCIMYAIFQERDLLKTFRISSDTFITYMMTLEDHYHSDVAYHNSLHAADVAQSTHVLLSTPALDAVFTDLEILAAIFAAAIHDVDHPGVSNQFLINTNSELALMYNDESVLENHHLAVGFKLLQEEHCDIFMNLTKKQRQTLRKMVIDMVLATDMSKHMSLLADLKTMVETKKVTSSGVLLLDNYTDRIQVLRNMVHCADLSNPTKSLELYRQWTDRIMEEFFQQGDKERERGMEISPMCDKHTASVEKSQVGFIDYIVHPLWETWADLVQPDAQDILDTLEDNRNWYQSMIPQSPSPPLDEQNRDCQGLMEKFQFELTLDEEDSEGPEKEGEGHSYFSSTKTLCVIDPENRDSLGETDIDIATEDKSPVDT
Chain of Cytochrome P450 1A2 (Homo sapiens) (P05177 whole entry, looked up): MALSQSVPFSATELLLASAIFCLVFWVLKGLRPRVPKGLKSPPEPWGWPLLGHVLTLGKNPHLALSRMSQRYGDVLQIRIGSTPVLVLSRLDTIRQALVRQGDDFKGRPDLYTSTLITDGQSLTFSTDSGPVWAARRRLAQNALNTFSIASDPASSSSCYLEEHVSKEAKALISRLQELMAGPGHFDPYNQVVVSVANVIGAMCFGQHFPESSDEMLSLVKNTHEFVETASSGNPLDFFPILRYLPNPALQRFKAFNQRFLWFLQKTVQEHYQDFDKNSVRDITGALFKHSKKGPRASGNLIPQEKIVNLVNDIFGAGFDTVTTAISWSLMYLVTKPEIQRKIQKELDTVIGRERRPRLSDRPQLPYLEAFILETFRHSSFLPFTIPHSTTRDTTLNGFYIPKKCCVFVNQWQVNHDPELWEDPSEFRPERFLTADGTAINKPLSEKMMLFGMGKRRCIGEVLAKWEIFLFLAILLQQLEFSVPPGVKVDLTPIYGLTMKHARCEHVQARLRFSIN
Chain of Cytochrome P450 3A4 (Homo sapiens) (P08684 whole entry, looked up): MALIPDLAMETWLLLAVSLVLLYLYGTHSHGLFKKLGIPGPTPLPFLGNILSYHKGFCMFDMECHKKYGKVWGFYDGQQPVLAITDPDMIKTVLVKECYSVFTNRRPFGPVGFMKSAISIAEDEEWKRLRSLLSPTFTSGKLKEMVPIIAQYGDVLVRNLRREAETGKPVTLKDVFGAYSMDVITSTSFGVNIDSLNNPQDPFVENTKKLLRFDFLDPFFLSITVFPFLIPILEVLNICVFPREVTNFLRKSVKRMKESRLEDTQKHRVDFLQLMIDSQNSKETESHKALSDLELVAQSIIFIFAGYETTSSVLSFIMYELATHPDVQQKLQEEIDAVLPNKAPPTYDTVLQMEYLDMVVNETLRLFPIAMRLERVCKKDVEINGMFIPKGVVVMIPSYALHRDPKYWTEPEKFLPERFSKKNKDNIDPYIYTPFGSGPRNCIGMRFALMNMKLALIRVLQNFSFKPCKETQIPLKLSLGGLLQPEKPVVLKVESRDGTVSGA

SMILES | outcome [1] | Potency [2] | activity change, negative = inhibition ([3]; at 17.2 µM (top of the series)) | outcome [4] | Potency [5] | Potency [6] | outcome [7] | Potency [8] | Potency [9] | activity change, negative = inhibition ([10]; at 25.7 µM (top of the series)) | max response [10, 13] | max response [10, 14] | Potency [11] | activity change, negative = inhibition ([3]; at 7.69 µM (top of the series)) | activity, negative = inhibition ([12]; at 12.8 µM (top of the series), parasite line A) | activity, negative = inhibition ([12]; at 12.8 µM (top of the series), parasite line B) | activity, negative = inhibition [12, 15] | activity, negative = inhibition [12, 16] | activity change, negative = inhibition ([3]; at 38 µM (top of the series)) | activity change, negative = inhibition ([10]; at 57.5 µM (top of the series))
C=C1C/C(=C\C)C(=O)O[C@@H]2CCN3CC=C(COC(=O)[C@@]1(C)O)[C@H]23 | inactive | inactive | -7.46% (inactive) | inactive | > 20.6 µM (inactive) | > 20.6 µM (inactive) | inactive | inactive | inactive | 1.53% (inactive) | 8.7% | 10.5% | inactive |  |  |  |  |  |  | 
C[N+]1([O-])[C@@H]2CC(OC(=O)[C@@H](CO)c3ccccc3)C[C@@H]1[C@H]1O[C@H]12 (stereo not given in full) | inactive | inactive | -52.1% (active) | inactive | > 20.6 µM (inactive) and > 46 µM (inactive) | > 20.6 µM (inactive) and > 9.22 µM (inactive) | inactive | inactive |  | 0.148% (inactive) | 26% | 27.4% | inactive | -78.2% (active) | -0.201% (inactive) | -5.73% (inactive) | 13.1% (inactive) | 10.8% (inactive) |  | 
CC1=C2[C@@H]3OC(=O)[C@@H](C)[C@@H]3CC[C@]2(C)C=CC1=O | inactive | 10 µM (active) | -9.62% (inactive) | inactive |  | > 20.6 µM (inactive) |  | inactive |  | 0.607% (inactive) | -1.82% | -3.78% |  |  |  |  | -27% (inactive) | -4.04% (inactive) |  | 
C=C[C@H]1CN2CC[C@@H]1C[C@H]2[C@@H](O)c1ccnc2ccccc12 | inactive | inactive | -25.9% (inactive) | inactive | > 20.6 µM (inactive) | > 20.6 µM (inactive) | inactive | inactive |  | -1.72% (inactive) and -4.09% (inactive) | 9.79% and -10.1% | 6.74% and -12.1% |  |  |  |  |  |  |  | 
COC1=CC(=O)O[C@@H](/C=C\c2ccccc2)C1 | inactive | 3.16 µM (active) | -0.425% (inactive) | inactive |  | > 20.6 µM (inactive) | inactive | inactive |  | 1.1% (inactive) | -5.23% | -0.269% |  |  |  |  |  |  |  | 
COc1ccc(OC)c([C@H](O)[C@H](C)N)c1 | inactive | inactive | 4.39% (inactive) | inactive | > 46 µM (inactive) and > 20.6 µM (inactive) | > 46 µM (inactive) and > 20.6 µM (inactive) | inactive | inactive |  | 1.13% (inactive) | 7.1% | 6.97% | inactive |  |  |  |  |  | 2.27% (inactive) | 
c1cc(CN2CCC3(CCNCC3)CC2)ccn1 | inactive | inactive |  | inactive |  | > 46 µM (inactive) | inactive | inactive |  |  | 10.7% | 18.5% |  | -8.56% (inactive) |  |  |  |  |  | 4.55% (inactive)

— PubChem BioAssay (NCATS)
